RE007 growth inh: less growth of the S. pombe RE007 Vpr strain; S. pombe RE007 Vpr strain, BacTiter-Glo ATP luminescence, 24 h; Potency, µM (top dose mostly 92.2 µM), for inactives: at the top dose activity change, negative = less growth, most hits filed as inhibitors; actives 0.21% (n = 360,000); AID 651644; active = well fitted falling curve with a large enough effect; inconclusive = small, poorly fitted or top-dose-only effect; inactive = no such curve, though single readings can be large or run the other way; also: nearly all actives have a fitted effect of over 50% in size
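Fission yeast strain RE007, carrying one chromosomally integrated HIV-1 vpr copy, was seeded at OD 0.01 in PMG+AL medium with 23 nL pinned compound. After 24 h at 30 °C and 99% humidity, viability was read by BacTiter-Glo luminescence.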
AmpC inh detg: blocks E. coli AmpC beta-lactamase in detergent assay | P00811 | Potency, µM (titrated, usually from 114 µM), without a hit: at the highest dose activity change, negative = inhibition, most hits filed as inhibitors | actives 0.041% (n = 370,000) | AmpC hydrolysis of nitrocefin, absorbance 480 nm, 0.01% Triton;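 also: 0% = no-compound wells and -100% = no-enzyme wells; nearly all actives have a fitted effect of over 25% in size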
Target sequence (P00811 whole entry, looked up): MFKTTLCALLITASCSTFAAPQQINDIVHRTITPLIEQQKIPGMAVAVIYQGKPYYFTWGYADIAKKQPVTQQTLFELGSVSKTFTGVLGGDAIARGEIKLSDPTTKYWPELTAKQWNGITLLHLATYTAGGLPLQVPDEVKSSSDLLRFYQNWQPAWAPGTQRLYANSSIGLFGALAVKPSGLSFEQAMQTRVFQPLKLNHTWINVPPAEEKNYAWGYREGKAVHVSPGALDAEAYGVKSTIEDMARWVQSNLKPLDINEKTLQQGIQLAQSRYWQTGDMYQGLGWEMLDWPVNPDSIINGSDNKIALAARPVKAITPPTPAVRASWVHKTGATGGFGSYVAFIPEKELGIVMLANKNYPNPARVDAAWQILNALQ
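AmpC (5.3 nM in the dispensed reagent) in 20 mM phosphate pH 7.0 with 0.01% (detergent screen) or 0.0001% Triton X-100 was preincubated with compounds for 15 min at room temperature. Nitrocefin was then added from an 800 uM solution, and hydrolysis was followed at 480 nm.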
Sm TGR inh: blocks Schistosoma mansoni thioredoxin glutathione reductase. actives 3% (n = 360,000). purified TGR, DTNB reduction, TNB absorbance 405 nm. Potency, µM (doses to about 114 µM), inactives show at the top dose activity change, negative = inhibition, most hits filed as inhibitors. Q962Y6; also: nearly all actives have a fitted effect of over 60% in size
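TGR 20 nM + NADPH 100 uM (dispensed conc.), cpd preinc 15 min RT; start with NADPH (500 uM addition) then DTNB (15 mM addition). Kinetic TNB absorbance, 405 nm filter. Four-parameter Hill fit across titration.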
AMA1-RON2 inh: disrupts binding of P. falciparum AMA1 to RON2; AlphaScreen AMA1-biotinylated RON2 peptide binding; Potency, µM (titrated, usually from 58.2 µM), for inactives: top-dose activity change, negative = inhibition, actives largely listed as inhibitors; actives 0.2% (n = 360,000);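 also: 0% = vehicle wells and -100% = peptide control; nearly all actives have a fitted effect of over 45% in size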
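AMA1 (3D7) with his tag at 25 nM final met compounds first, then biotinylated RON2 peptide at 25 nM; detection used donor plus acceptor beads, 10 µg/mL apiece, read by AlphaScreen after 30 min at room temperature.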
AmpC no deterg: inhibitors of E. coli AmpC beta-lactamase without detergent; P00811; AmpC nitrocefin hydrolysis, absorbance 480 nm, 0.0001% Triton; Potency, µM (doses to about 57.1 µM), for inactives: at the top dose activity change, negative = inhibition, most hits filed as inhibitors; actives 0.52% (n = 330,000); AID 485341;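 also: plate controls were no compound for no effect and no enzyme for full effect; nearly all actives have a fitted effect of over 20% in size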
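20 mM phosphate pH 7.0 + 0.01% (detergent screen) or 0.0001% Triton X-100; 5.3 nM AmpC reagent; cpd preinc 15 min RT; nitrocefin (800 uM stock) to start; A480 q20 s × 4 min; Activity was normalised to no-enzyme and no-compound control wells.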
* marks the source's active call; other numbers are inactive results; u = inconclusive; x = no result given; [ ] = another dose, or the depositor's remark. A selection: hits, their analogues and other compounds. The true share with any hit is near 3.2%. Unless noted, calls follow the shape of the dose curve; as a rule, active = well fitted curve in the direction sought with a large enough effect; inconclusive = small, poorly fitted or top-dose-only effect, or another doubt; inactive = no such curve, though single readings can be large; an effect the other way counts as inactive or inconclusive. Unless noted, % is scaled to controls: 0 for no effect and ±100 for the full control effect; potency is read from the fitted curve at half-maximal effect.

SMILES	RE007 growth inh	AmpC inh detg	Sm TGR inh	AMA1-RON2 inh	AmpC no deterg
Cn1nnnc1SCC(=O)NCC(=O)c1ccccc1	5%	3%	20µM*	6%	-10%
CCN(C(=O)CSc1nc(C)nc2sc(C)c(C)c12)c1ccc(F)cc1	-8%	u	-8%	10%	-16%
O=C(NCCc1cn2ccccc2n1)c1cc(COc2c(F)cccc2F)on1	3%	-12%	40µM*	-12%	-31%
CC(=O)Nc1ccc(N=Cc2c(O)n(Cc3ccco3)c(=O)[nH]c2=O)cc1	-9%	11%	25µM*	-7%	-8%
Cc1ccc(C2=CC(c3ccc(C)cc3)n3ncnc3N2)cc1 (centres undefined)	-24%	x	x	39%	x
COC(=O)c1ccc(CN2[C@H](C(=O)OC)C[C@@]3(O)[C@H](O)[C@H](O)[C@H](O)C[C@@H]23)cc1	10%	-2%	2%	8%	178%
O=c1c2ccccc2sn1-c1cccc(Cl)c1	10µM*	x	x	-11%	x
COc1cc(C2C(=O)N(C3CCCCC3)CC(=O)N2C2CCCCC2)ccc1OC(C)C (centres undefined)	x	-2%	1%	x	x
COc1ccc(C2=C/C(=C\c3ccc(OC(C)=O)cc3)C(=O)O2)cc1	-29%	-5%	50µM*	2%	-28%
COc1ccc2c(c1)c1c(c(=O)n(-c3ccc(C)cc3)c(=O)n1CC(=O)c1ccc(Cl)cc1)n2C	x	21%	1%	x	x
COc1ccc(C(C)=O)cc1CSc1nnnn1-c1ccc(O)cc1	5%	1%	7.1µM*	-4%	-36%
CNC(=S)N1N=C(c2ccc(C)cc2)CC1c1ccc(N(C)C)cc1 (centres undefined)	23%	0%	-7%	28µM*	22%
CCOc1ccc(C(=O)N2CCN(Cc3cc(=O)n4nc(-c5ccccc5Cl)sc4n3)CC2)cc1	x	13%	0%	x	x
CCN(CC(=O)Nc1cc(Cl)ccc1C)C(=O)C1COc2ccccc2O1 (centres undefined)	-3%	0%	20µM*	7%	-9%
COc1ccc(N(CC(=O)Nc2ccc3c(c2)OCO3)S(=O)(=O)c2ccccc2)cc1	6%	4%	x	-10%	-24%
C=CCn1c2ccccc2c(=O)c2cc(C#CC[C@@H](C)O)ccc21	-23%	-5%	50µM*	46%	28%
Cc1ccc(-n2ncc(C(=O)NC3CCCCC3)c2C2CCN(C(=O)OC(C)(C)C)CC2)cc1	x	22%	10%	x	x
CCC(C(=O)NCc1ccco1)N(C(=O)CNS(=O)(=O)c1ccccc1)C1CCCCC1 (centres undefined)	6%	4%	45µM*	4%	33%
O=C(Nc1cc(-c2nc3cc(Cl)ccc3o2)ccc1Cl)c1cc2ccccc2o1	x	1%	4%	x	x
CCN1C(C(=O)c2ccccc2)=C(OC(=O)c2ccccc2OC)c2ccccc2S1(=O)=O	x	u	1%	x	x
COc1ccc(C(=O)N2CCN(Cc3cc(OC)c(O)c(OC)c3)CC2)cc1OC	-6%	-2%	8.9µM*	-18%	20%
CCOc1cc(C(=O)NCc2ccccc2)ccc1OCC(=O)N1CCOCC1	3%	u	-2%	4%	-15%[11.4 µM]
O=CN/C=C/c1cc(O)ccc1O	-3%	4%	6.3µM*	u	-35%
COc1ccc(NC2CC(=O)N(c3cc([N+](=O)[O-])ccc3C)C2=O)cc1 (centres undefined)	12%	3%	40µM*	-16%	-33%
O=C(NCc1ccccc1Cl)C1CCCN(c2ncnc3onc(-c4ccc(F)cc4)c23)C1 (centres undefined)	x	0%	1%	x	x
SMILES	RE007 growth inh	AmpC inh detg	Sm TGR inh	AMA1-RON2 inh	AmpC no deterg
Cc1ccc(C2Nc3cccc4cccc(c34)N2)s1	x	u	18µM*	-3%	-50%
Cc1ccccc1CN1C(=O)C(O)(CC(=O)c2cccc(Br)c2)c2ccccc21 (centres undefined)	x	12%	3%	x	x
O=C(/C=C/c1ccoc1)c1ccccc1O	-4%	4%	-25%	-2%	-22%
O=C(CSc1nnc(-c2ccc(S(=O)(=O)N3CCCC3)cc2)o1)NCc1ccco1	-2%	u	45µM*	35%	-26%
CCOc1cc(/C=C2\N=C(C)OC2=O)cc(Br)c1OCC(=O)OC	-2%	1%	25µM*	0%	3%
CCN(CC)S(=O)(=O)c1cccc(NC(=O)COC(=O)c2n[nH]c(=O)c3ccccc23)c1	5%	-12%	5%	11%	28µM*
CN(c1ccc(Cl)cc1)c1cc(=O)n(C)c2ccccc12	u	u	4%	5%	34%
CC(C)n1c(SCC(=O)NCc2ccco2)nnc1C1CC1	0%	6%	18µM*	-12%	3%
Cc1nc(S/C(=C\c2ccc(-c3ccc(C(=O)O)c(Cl)c3)o2)C(=O)O)n[nH]1	20%	-3%	35µM*	18µM*	-35%
O=C(NC1CC(=O)N(c2cccc(F)c2)C1)c1ccc(Br)o1 (centres undefined)	x	1%	-3%	x	x
O=C(NCc1ccc(Cl)cc1)C(=O)Nc1ccc(Br)cc1	x	-1%	0%	x	x
CCCOc1ccc(N2C(=O)CC(SC(=N)N3N=C(c4ccccc4)CC3c3ccccc3)C2=O)cc1 (centres undefined)	1%	-10%	-2%	-7%	-26%
C=CCNC(=O)c1c(N)n(Cc2ccco2)c2nc3ccccc3nc12	-5%	-17%	45µM*	80%	17%
COc1ccc(CNc2nc(-c3ccco3)nn2S(=O)(=O)c2ccc3ccccc3c2)cc1OC	x	13%	-27%	x	x
CCOc1ccccc1CNC(=O)CCc1c(C)nn(-c2ccc(N3CCCCC3)nn2)c1C	x	2%	-2%	x	x
Fc1ccc(C2=NNC(=NCc3ccccc3)SC2)cc1F	10%	0%	-12%	22%	18µM*
COc1ccc(OC)c(NC(=O)c2c(NC(=O)CNCc3ccco3)sc3c2CCC3)c1	14%	-2%	2%	-5%	-40%
COc1cccc(-c2csc(NC3OC(=O)c4c3ccc(OC)c4OC)n2)c1 (centres undefined)	-6%	-6%	40µM*	-13%	-24%
CN(C)c1ccc(C=c2c3cc([N+](=O)[O-])ccc3n3c2cc(-c2ccccc2)[n+]3C)cc1	u	x	x	8.9µM*	x
CCCSc1ncc(Cl)c(C(=O)N(Cc2ccccc2)c2ccc(OC)cc2)n1	x	1%	2%	x	x
Cc1ccc(C)c(N2CCN(CCCNC(=O)c3cnn(-c4ccccc4Cl)c3C3CCN(C(=O)OC(C)(C)C)CC3)CC2)c1	x	16%	0%	x	x
O=C(COc1ccccc1)Nc1nnc(-c2ccc3c(c2)CCCC3)o1	-3%	u	-2%	121%	10µM*
COc1cc(OC)c(N(C)C(=O)c2sc3nc4n(c(=O)c3c2C)CCCC4)cc1Cl	x	17%	32µM*	x	x
O=C(CC1C(=O)OCCN1Cc1ccccc1)Nc1ccc(F)cc1 (centres undefined)	x	0%	u	x	x

Source: PubChem BioAssay
